log2 fold change data for six targets are collected here from the supplement of paper PMC10849652.

About 7,900 targets were measured; listed, in parts, are those with a hit and a random draw of the rest. About 0.6% of all pairs of compound and target were hits. Values without a mark were called inactive.

Holding throughout (assay): log2 fold change, soluble protein after heating vs DMSO (PISA); higher = thermal stabilisation; K562 cells, 10 uM, 30 min; active = over 0.2 and 3.5 SD of the protein, either way, in both replicates (recomputed)
Compound in experiment [1]: CC[C@@H]1C(=O)N(C)c2cnc(Nc3ccc(C(=O)NC4CCN(C)CC4)cc3OC)nc2N1C1CCCC1
In short, it runs like this: (§1)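 Quantification of soluble protein used TMTpro 16plex LC-MS/MS, with channel sums equalised. Samples were the supernatant after 21,000xg for 90 min of pooled aliquots from K562 cells (2×10^6 cells/mL) treated with 10 μM compound for 30 min, heated for 3 min over 48°C-58°C, and extracted in PBS with 0.5% NP-40 at 4°C. Values, from duplicates, describe thermal stability against control samples on a log2 fold-change scale.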

Compound in a further experiment: CC[C@@H]1C(=O)N(C)c2cnc(Nc3ccc(C(=O)N[C@H]4CC[C@H](N5CCN(CC6CC6)CC5)CC4)cc3OC)nc2N1C(C)C [volasertib]
The essentials: as §1

Compound in experiment [2]: CC[C@H](C)N1C=C(C2=C(C=C(C=C21)C3=CN=C(C=C3)N4CCNCC4)C(=O)NCC5=C(C=C(NC5=O)C)C)C
In short, it runs like this: as §1

Compound in a further experiment: CC[C@H](C)[C@@H](C(=O)N[C@@H]([C@@H](C)O)C(=O)N[C@@H](CC(C)C)C(=O)[C@]1(CO1)C)NC(=O)[C@H]([C@@H](C)CC)N(C)C(=O)C [epoxomicin]
The essentials:
as §1

Compound in experiment [3]: CCn1c(C(=O)N(C2CC2)C2CC2)cc2c3c(ncn3C)c(Nc3cc(C)n(C)n3)nc21
The essentials:
as §1

Compound in experiment [4]: CCn1cc(-c2ccnc3[nH]c(-c4cccc(CN(C)C)c4)cc23)c(-c2ccc(NC(=O)N(C)C)cc2)n1
In short, it runs like this: as §1

Compound in experiment [5]: CN(C)CC(=O)Nc1ccc2[nH]c(=O)c3ccccc3c2c1
The essentials:
as §1

Compound in a further experiment: CN(CCOC1=CC=C(C=C1)C[C@H]2C(=O)NC(=O)S2)C3=CC=CC=N3 (racemic) [rosiglitazone]
In short, it runs like this:
as §1

Compound in experiment [6]: CN1C2=C(C3=C1C(=O)N(N=C3)CC4=CC(=CC=C4)N)SC(=C2)S(=O)C
The essentials:
as §1

Compound in experiment [7]: CN1CCC(CNc2ccc3ncc(-c4cccc(OC(F)(F)F)c4)n3n2)CC1
In short, it runs like this:
as §1

Compound in a further experiment: CN1CCN(CCOc2cc(OC3CCOCC3)c3c(Nc4c(Cl)ccc5c4OCO5)ncnc3c2)CC1 [saracatinib]
The essentials:
as §1

Compound in another experiment: CN1CCN(c2nc(C3=C(c4c[nH]c5ccccc45)C(=O)NC3=O)c3ccccc3n2)CC1 [sotrastaurin]
The essentials:
as §1

Compound in a further experiment: CN1CC[C@H](c2c(O)cc(O)c3c(=O)cc(-c4ccccc4Cl)oc23)[C@H](O)C1 [alvocidib]
The essentials:
as §1

Compound in another experiment: CN1CCc2c(c3ccccc3n2Cc2ccc(C(=O)NO)cc2)C1 [Tubastatin A]
The essentials:
as §1

Compound in experiment [8]: CNC(=O)C1=CC=CC=C1NC2=NC(=NC=C2Cl)NC3=C(C=C(C=C3)N4CCOCC4)OC
The essentials:
as §1

Compound in another experiment: CNC(=O)c1ccc(Nc2ncc(C(F)(F)F)c(NCc3nccnc3N(C)S(C)(=O)=O)n2)cc1 [defactinib]
In short, it runs like this: as §1

Compound in a further experiment: CNCc1ccc(-c2[nH]c3cc(F)cc4c3c2CCNC4=O)cc1 [rucaparib]
The essentials: as §1

Compound in experiment [9]: CNc1nc(-c2ccc3c(N)n[nH]c3c2)cc(N2C[C@@H](C(=O)NC3CCCCC3)CC[C@H]2C)n1
In short, it runs like this:
as §1

Compound in another experiment: COC(=O)N[C@@H](C)CNc1nccc(-c2cn(C(C)C)nc2-c2cc(Cl)cc(NS(C)(=O)=O)c2F)n1 [encorafenib]
The essentials:
as §1

Compound in experiment [10]: COC(=O)[C@H](CCSC)NC(=O)C1=C(C=C(C=C1)NC[C@H](CS)N)C2=CC=CC=C2
The essentials: as §1

Sequence of UniProt Q6P2E9 (Q6P2E9 whole entry, looked up): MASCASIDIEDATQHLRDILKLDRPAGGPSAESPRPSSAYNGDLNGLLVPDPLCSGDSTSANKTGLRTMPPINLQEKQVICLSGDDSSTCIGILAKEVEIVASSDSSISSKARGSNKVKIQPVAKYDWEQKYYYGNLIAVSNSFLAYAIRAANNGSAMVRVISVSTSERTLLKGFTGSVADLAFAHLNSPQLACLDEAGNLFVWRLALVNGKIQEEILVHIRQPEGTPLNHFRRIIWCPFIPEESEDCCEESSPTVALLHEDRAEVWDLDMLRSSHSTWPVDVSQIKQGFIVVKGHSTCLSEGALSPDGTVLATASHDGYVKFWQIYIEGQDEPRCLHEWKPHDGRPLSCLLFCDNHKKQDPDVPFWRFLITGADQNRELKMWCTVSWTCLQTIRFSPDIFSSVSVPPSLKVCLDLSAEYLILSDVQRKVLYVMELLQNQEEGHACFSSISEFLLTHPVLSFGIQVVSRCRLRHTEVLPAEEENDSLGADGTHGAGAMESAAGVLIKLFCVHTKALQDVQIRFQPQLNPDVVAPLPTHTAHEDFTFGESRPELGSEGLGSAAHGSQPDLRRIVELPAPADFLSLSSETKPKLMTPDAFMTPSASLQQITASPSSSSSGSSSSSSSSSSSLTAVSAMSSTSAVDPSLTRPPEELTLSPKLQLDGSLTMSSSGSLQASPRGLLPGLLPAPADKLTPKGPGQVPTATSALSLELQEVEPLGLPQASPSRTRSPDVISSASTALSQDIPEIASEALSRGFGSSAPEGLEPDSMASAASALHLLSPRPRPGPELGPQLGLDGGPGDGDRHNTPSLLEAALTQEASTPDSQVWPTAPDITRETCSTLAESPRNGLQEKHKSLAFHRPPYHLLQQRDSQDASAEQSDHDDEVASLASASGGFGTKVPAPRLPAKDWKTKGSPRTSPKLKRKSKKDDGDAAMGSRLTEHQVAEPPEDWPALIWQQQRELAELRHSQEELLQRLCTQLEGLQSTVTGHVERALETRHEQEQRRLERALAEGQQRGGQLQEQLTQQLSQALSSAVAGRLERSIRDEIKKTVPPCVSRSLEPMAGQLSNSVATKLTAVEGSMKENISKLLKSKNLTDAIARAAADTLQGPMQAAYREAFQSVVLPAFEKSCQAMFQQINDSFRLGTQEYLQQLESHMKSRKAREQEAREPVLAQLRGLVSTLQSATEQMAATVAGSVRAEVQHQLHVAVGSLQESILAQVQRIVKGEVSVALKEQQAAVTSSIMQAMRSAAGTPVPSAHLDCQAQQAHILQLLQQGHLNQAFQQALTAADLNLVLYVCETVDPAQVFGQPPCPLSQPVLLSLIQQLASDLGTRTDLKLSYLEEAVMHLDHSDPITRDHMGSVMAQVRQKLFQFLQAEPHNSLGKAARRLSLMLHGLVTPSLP
Sequence of UniProt P18074 (P18074 whole entry, looked up): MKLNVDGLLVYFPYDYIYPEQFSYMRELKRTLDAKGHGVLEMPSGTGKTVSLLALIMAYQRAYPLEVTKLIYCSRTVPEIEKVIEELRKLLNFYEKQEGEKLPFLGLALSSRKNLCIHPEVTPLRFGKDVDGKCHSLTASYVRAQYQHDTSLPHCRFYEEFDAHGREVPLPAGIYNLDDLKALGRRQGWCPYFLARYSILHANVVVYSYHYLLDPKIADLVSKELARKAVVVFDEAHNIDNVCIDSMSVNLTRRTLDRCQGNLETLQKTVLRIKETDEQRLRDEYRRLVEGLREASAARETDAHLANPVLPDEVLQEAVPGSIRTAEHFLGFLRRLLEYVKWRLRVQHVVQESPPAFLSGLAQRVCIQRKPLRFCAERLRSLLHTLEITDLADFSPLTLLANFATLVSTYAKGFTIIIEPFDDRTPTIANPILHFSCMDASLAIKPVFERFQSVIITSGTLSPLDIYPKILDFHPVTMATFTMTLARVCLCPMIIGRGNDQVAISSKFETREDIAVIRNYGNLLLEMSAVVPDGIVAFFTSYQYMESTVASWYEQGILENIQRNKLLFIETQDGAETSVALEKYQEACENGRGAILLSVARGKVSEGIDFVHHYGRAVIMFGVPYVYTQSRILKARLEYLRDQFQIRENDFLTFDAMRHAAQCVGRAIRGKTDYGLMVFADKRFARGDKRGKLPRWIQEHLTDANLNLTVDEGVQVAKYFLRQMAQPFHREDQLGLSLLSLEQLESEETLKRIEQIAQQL
Sequence of UniProt Q9NYP7 (Q9NYP7 whole entry, looked up): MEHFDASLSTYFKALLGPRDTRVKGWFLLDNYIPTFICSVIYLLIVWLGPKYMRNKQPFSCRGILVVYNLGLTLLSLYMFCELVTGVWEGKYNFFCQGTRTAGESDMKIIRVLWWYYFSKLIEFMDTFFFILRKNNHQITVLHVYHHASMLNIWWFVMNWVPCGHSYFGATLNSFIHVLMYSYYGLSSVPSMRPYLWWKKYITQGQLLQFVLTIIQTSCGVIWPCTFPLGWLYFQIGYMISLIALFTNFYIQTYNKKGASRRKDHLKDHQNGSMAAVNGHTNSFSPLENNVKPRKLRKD
Sequence of UniProt P39656 (P39656 whole entry, looked up): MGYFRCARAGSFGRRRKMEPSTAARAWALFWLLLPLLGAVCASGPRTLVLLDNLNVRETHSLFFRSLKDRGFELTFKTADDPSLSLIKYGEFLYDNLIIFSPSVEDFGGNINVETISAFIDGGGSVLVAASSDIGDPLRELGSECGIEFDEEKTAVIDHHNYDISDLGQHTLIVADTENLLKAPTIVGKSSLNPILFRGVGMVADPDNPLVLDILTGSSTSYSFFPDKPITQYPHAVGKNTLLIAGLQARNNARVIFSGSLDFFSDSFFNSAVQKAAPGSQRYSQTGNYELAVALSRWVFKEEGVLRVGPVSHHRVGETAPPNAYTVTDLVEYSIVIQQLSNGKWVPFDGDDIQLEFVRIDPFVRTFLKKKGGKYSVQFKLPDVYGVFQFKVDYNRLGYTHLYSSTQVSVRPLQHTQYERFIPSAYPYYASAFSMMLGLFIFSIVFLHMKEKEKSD
Sequence of UniProt Q9UBQ6 (Q9UBQ6 whole entry, looked up): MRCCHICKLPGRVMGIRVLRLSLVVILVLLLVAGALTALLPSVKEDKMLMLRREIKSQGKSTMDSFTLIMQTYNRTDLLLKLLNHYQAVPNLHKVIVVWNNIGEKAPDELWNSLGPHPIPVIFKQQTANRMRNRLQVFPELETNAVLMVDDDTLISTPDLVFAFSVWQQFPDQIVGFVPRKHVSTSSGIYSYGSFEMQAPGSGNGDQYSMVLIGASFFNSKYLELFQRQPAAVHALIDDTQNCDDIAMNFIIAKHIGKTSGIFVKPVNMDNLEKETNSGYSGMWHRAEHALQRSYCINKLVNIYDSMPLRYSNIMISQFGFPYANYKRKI
Sequence of UniProt Q8NBA8 (Q8NBA8 whole entry, looked up): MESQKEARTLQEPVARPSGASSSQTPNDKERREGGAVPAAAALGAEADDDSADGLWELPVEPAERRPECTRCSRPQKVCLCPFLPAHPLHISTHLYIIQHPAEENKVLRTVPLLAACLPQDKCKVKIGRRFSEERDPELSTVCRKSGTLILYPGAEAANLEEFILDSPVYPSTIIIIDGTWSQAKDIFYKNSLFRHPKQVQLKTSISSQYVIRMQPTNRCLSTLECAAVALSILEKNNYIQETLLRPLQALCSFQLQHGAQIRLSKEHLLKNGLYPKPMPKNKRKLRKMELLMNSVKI

On to ELOVL5 isoform 2 (UniProt Q9NYP7), for which the log2 fold change was -0.227 in experiment [1]; -0.164 in the experiment with volasertib; 0.026 in experiment [2]; -0.034 in the experiment with epoxomicin; 0.049 in experiment [3]; -0.206 in experiment [4]. The log2 fold change in experiment [5] is 0.021; with rosiglitazone, 0.122; in experiment [6], -0.044; in [7], -0.691 (active); with saracatinib it was -0.037; with sotrastaurin it was -0.084. Also, the log2 fold change in the experiment with alvocidib was -0.021; with Tubastatin A, -0.085; in [8], -0.032; with defactinib, -0.016; with rucaparib it was -0.026; in experiment [9], -0.135. Besides, the results for the log2 fold change (in the experiment with encorafenib; in [10]) were 0.132 and -0.048, respectively.

Take DDOST (UniProt P39656): the log2 fold change was 0.006 in experiment [1]; -0.102 with volasertib; -0.014 in [2]; -0.014 in the experiment with epoxomicin; 0.015 in experiment [3]; 0.052 in experiment [4]. In addition, the log2 fold change in [5] was -0.031; with rosiglitazone it was -0.007; in [6] it was 0.019; in experiment [7], 0.089; with saracatinib, -0.015; with sotrastaurin, -0.03. Moreover, the log2 fold change with alvocidib was 0.013; with Tubastatin A it was 0.021; in [8] it was 0.008; in the experiment with defactinib, 0.042; with rucaparib it was -0.029; in [9], -0.005. The values for the log2 fold change (in the experiment with encorafenib; in [10]) were 0.059 and -0.002, respectively.

As for EXTL2 (UniProt Q9UBQ6), the log2 fold change in experiment [1] was 0.057; with volasertib it was -0.052; in experiment [2], 0.041; with epoxomicin it was -0.035; in experiment [3], -0.04; in experiment [4] it was -0.046. Besides, the log2 fold change in [5] is 0.06; with rosiglitazone, -0.024; in experiment [6] it was -0.001; in experiment [7], -0.157; with saracatinib, 0.157; in the experiment with sotrastaurin, 0.036. For the same target, the log2 fold change was -0.122 with alvocidib; -0.136 with Tubastatin A; -0.072 in [8]; -0.145 in the experiment with defactinib; 0.001 with rucaparib; 0.052 in [9]. Further, the log2 fold change with encorafenib was -0.08; in experiment [10] it was 0.13.

As for DTWD2 (UniProt Q8NBA8), the log2 fold change in experiment [1] was -0.047; with volasertib it was -0.048; in experiment [2], 0.057; in the experiment with epoxomicin, -0.015; in experiment [3], 0.057; in [4], -0.018. The log2 fold change was -0.106 in experiment [5]; 0.005 with rosiglitazone; -0.066 in experiment [6]; 0.035 in experiment [7]; -0.032 with saracatinib; -0.228 with sotrastaurin. The log2 fold change with alvocidib is 0.059; with Tubastatin A, -0.029; in experiment [8], 0.111; in the experiment with defactinib it was -0.022; in the experiment with rucaparib, 0.05; in experiment [9] it was 0.04. Moreover, the log2 fold change with encorafenib is 0.002; in experiment [10], -0.032.

Take ERCC2 (UniProt P18074): the log2 fold change is -0.015 in experiment [1]; -0.258 with volasertib; 0.043 in experiment [2]; 0.326 (active) with epoxomicin; 0.003 in experiment [3]; -0.076 in experiment [4]. The log2 fold change in experiment [5] is -0.019; in the experiment with rosiglitazone, 0.007; in experiment [6] it was 0.013; in experiment [7] it was -0.153; with saracatinib it was -0.016; with sotrastaurin it was -0.035. In addition, the log2 fold change in the experiment with alvocidib was -0.062; with Tubastatin A it was 0.051; in experiment [8] it was -0.01; with defactinib, -0.094; with rucaparib it was -0.013; in experiment [9], -0.027. The log2 fold change in the experiment with encorafenib was 0.177; in experiment [10] it was -0.005.

Take EDC4 (UniProt Q6P2E9): the log2 fold change is -0.126 in experiment [1]; -0.47 (active) with volasertib; 0.042 in experiment [2]; 0 with epoxomicin; -0.009 in [3]; 0.039 in experiment [4]. Further, the log2 fold change in experiment [5] was -0.006; with rosiglitazone, 0.014; in [6] it was 0.07; in experiment [7] it was -0.084; with saracatinib, -0.023; in the experiment with sotrastaurin, -0.109. Besides, the log2 fold change with alvocidib was -0.167; in the experiment with Tubastatin A it was 0.016; in experiment [8] it was -0.163; with defactinib it was -0.148; in the experiment with rucaparib it was -0.012; in [9] it was -0.099. The values for the log2 fold change (with encorafenib; in experiment [10]) were 0.113 and 0.005, respectively.
